According to PubChem BioAssay:
Active and inactive are the calls of the source.

Assay: growth modulation of vineyard yeast isolate – strain RM11-1a, OD600, basal, 24 h, primary screen (AID 1177);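 further: cultures grown under basal conditions with no added stressor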
Conditions: S. cerevisiae RM11-1a growth, OD600, 24 h; higher = more signal, called active from +8 up or from −8 down
Further: test concentration not given here.

z-score, inactive:
[N-]=[N+]=Nc1ccccc1[C@@H]1OC(c2ccc(OCCCO)cc2)=N[C@]1(Cc1ccccc1)C(=O)N1CCOCC1 0.857
Cc1nc2cc(Br)ccc2c(=O)o1 -1.08
CC1CC/C=C\[C@H]2OC34C=CCN(C(C)(C)C)C(=O)[C@H]3N(C(C)CO)C(=O)[C@@H]4C2C(=O)O1 (some centres not stated) 0.723
C=CCOC(=O)[C@@H]1[C@H]2C(=O)O[C@H](c3ccccc3)[C@H](c3ccccc3)N2[C@H](c2ccc(OCCOC(=O)[C@H]3C[C@H]4C(=O)N5CCC[C@H]5C(=O)N4[C@H]3c3ccc(O)cc3)cc2)[C@@]12C(=O)Nc1ccc(I)cc12 1.27
C=C(/C(=C/C[C@H](OC(C)=O)c1ccccc1OCCO)c1cnc2ccccc2c1)C(C)C 1
CCCCN1CC=CC23O[C@@H]4C=CCCOC(=O)C4[C@H]2C(=O)N(CCCCCCO)[C@@H]3C1=O (some centres not stated) 0.308
COc1ccc(C#Cc2ccc3c(c2)[C@]2(C(=O)N3)[C@H](C(=O)NC[C@H](O)c3ccccc3)[C@H]3C(=O)O[C@H](c4ccccc4)[C@H](c4ccccc4)N3[C@@H]2c2ccc(O)cc2)cc1 2.29
O=C(c1ccccc1)N1C(=O)[C@]2(COC(c3ccc(OCCCO)cc3)=N2)Cc2ccccc21 0.349

Assay: growth of efflux-deficient E. coli DRC39 – strain DRC39, OD650, 24 h, E. coli filamentation inducers, primary screen (AID 1178);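 further: growth measured as culture turbidity by optical density at 650 nm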
Conditions: E. coli DRC39 acrAB, higher = more signal, called active from +8 up or from −8 down

z-score, inactive:
C=CCN1C(=O)[C@@]2(Cc3ccccc31)N=C(c1ccc(OCCCO)cc1)O[C@H]2c1ccccc1 1.27
CC(C)C(O)C1C=CC2C(=O)N(c3ccccc3)C(=O)C2N1Nc1ccc([N+](=O)[O-])cc1 (configuration not stated) -0.912
COC(=O)[C@H](Cc1ccccc1)N[C@@H](/C=C/C1CC1)[C@H](O)Cc1ccccc1 -0.053
O=C1O[C@H](c2ccccc2)[C@H](c2ccccc2)N2[C@H]1[C@@H](C(=O)N1CCCCCCC1)[C@]1(C(=O)Nc3ccc(C#CC4=CCCCC4)cc31)[C@H]2c1ccc(OCCO)cc1 0.825
CCOC(=O)C[C@H]1[C@H](OC(=O)c2ccc(C(=O)c3ccccc3)cc2)[C@@H](NC(=O)c2ccccc2)c2cc(OCCCO)ccc2N1C(=O)Cc1ccc(OC)cc1 0.722
COc1ccc([Si](C)(C)[C@H]2[C@H](CCO)O[C@@]3(C(=O)N(Cc4ccc(N(C=O)c5ccccc5)cc4)c4ccccc43)[C@@H]2C)cc1 0.216
CC(C)c1ccc(NN2C(C(O)c3ccc(B(O)O)cc3)C=CC3C(=O)N(c4ccccc4)C(=O)C32)cc1 (configuration not stated) -0.329
COc1ccc(CCNC(=O)[C@@]2(Sc3ccc(C)cc3)CC(=O)N(C3Cc4ccccc4C3)[C@@H]2c2ccc(CO)cc2I)cc1 0.0559
COCCOC(=O)N1C(=O)[C@@]2(c3ccccc31)[C@H](c1ccc(O)cc1)N1[C@H](c3ccccc3)[C@H](c3ccccc3)OC(=O)[C@H]1[C@@H]2C(=O)Nc1nc2ccccc2s1 0.411
C=C(C(=O)CC[C@@H](OC(=O)c1cccnc1)c1ccccc1OCCO)C(C)C 0.335
NCCCCCNC(=O)[C@@H]1C[C@@H]2C(=O)N[C@@H](Cc3ccccc3)C(=O)N2[C@@H]1c1ccc(O)cc1 -0.598
CCCCCCc1nc(-c2ccc(OC)nc2)cc2c1[Si](C(C)C)(C(C)C)O[C@H]2c1ccccc1 0.231
C[N+](C)(C)CCCCNC(=O)[C@@H]1C[C@@H]2C(=O)N[C@@H](Cc3ccccc3)C(=O)N2[C@@H]1c1cccc(OCCO)c1 0.994
COc1cc2c(cc1O)C(c1cccs1)N(C)CC2 (configuration not stated) 0.34
C[C@@]1([C@@H](NC(=O)c2ccc(-c3ccccc3)cc2)c2ccc(Cl)cc2)C[C@H]1C1CCCCC1 -0.325
Cc1ccc(S[C@]2(C(=O)O)CC(=O)N(C(C)C)[C@@H]2c2ccc(CO)cc2I)cc1 0.818
CN1C(=O)C2C=CC(C(O)C3CC=CCC3)N(N(c3ccccc3)c3ccccc3)C2C1=O (configuration not stated) -0.486
O=C1NC(=O)C2C1C=CC(C(O)c1cccs1)N2Nc1ccc(Cl)cc1Cl (configuration not stated) 0.0751
C=CCC(OC(C)=O)[C@@H]1[C@@H](N(Cc2ccc(-c3ccccc3)cc2)C(=O)Cc2ccc(OC)cc2)c2cc(OCCCO)ccc2N1C(=O)Cc1ccc2ccccc2c1 (some centres not stated) -0.39
